# Data from PubChem BioAssay AID624291 (National Center for Advancing Translational Sciences (NCATS), 2012).
# In all, about 350,000 compounds went through this assay and about 220 (0.063%) were called active. Inconclusive results (about 4%) are left out. Shown is part of a subset that was picked to be rich in actives. Values without a mark were called inactive. Calls follow the shape of the dose curve; as a rule, active = well fitted activation curve with a large enough effect; inconclusive = small, poorly fitted or top-dose-only effect; inactive = no such curve, though single readings can be large or run the other way.
# Assay: qHTS for Activators of Integrin-Mediated Alleviation for Muscular Dystrophy; also: nearly all actives have a fitted effect of over 60% in size;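 as to activation: 100% = response of the positive control SU9516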
# Conditions: alpha7betagal myoblasts, beta-gal FDG fluorescence, 48 h; series mostly up to 38.3 µM; activation: at the top concentration
# Procedure, shortened: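 alpha7betagal+/- myoblasts (passage 13, 250/well) treated 48 h at 37C with compounds at 1:260 dilution of DMSO stock. Lysed, then beta-galactosidase activity read as FDG fluorescence (ex 480/em 540) after 30 min, with pre-read for autofluorescence.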
# Potency is read from the fitted curve at half-maximal effect.
SMILES,activation [%],Potency
COc1cc(C(=O)OCCCN2CCOCC2)cc(OC)c1OC,-16.1,–
Cc1ccccc1C#CC1=CC(=O)CC(C)(C)C1,-16.2,–
CC1(C2CC2)NC(=O)N(CC(=O)N2CCN(c3ccccc3F)CC2)C1=O (stereo not given),15.2,–
COc1ccc(OC)c(NC(=O)C2CCCN2S(=O)(=O)c2ccc3c(c2)CC(C)N3C(C)=O)c1 (stereo not given),5.18,–
CC(=O)Nc1ccc(NC(=O)[C@@H](NC(=O)c2cccc(C)c2)C(C)C)cc1,–,5.62 µM (active)
O=C(O)C1=C(C(=O)O)C2CCC1C2,12.3,–
C#Cc1cc(N2CCN(C(=O)c3ccoc3)CC2)n2nc(-c3cccc(Cl)c3)cc2n1,-66.7,–
CCC(Oc1ccccc1)C(=O)OCC(=O)Nc1c(C)nn(-c2ccccc2)c1C (stereo not given),-14.5,–
CCc1nnc(NC(=O)[C@@H](NC(=O)c2cccc(C)c2)C(C)C)s1,-7.54,–
O=C(Nc1cc(F)ccc1F)c1ccc2c(=O)n3c(nc2c1)CCC3,21.5,–
Cc1cccc(C(=O)N[C@H](C(=O)NCc2cccs2)C(C)C)c1,2.9,–
C[C@@H]1CN([C@H](C)CO)S(=O)(=O)c2ccc(C#CC3CCCCC3)cc2O[C@H]1CN(C)C(=O)Cc1ccncc1,-44.2,–
O[C@@H]1C[C@H](c2ccccc2)N(Cc2cccs2)C[C@H]1n1cc(C2CC2)nn1,8.05,–
Cc1ccc(CN(C)C[C@@H]2OCc3cnnn3CCCC(=O)N([C@@H](C)CO)C[C@H]2C)cc1,10.6,–
COCOCCn1cc(CN2CCS(=O)(=O)N(Cc3ccc(-c4ccccc4)cc3)C(CC(C)C)C2=O)nn1 (stereo not given),-33.9,–
CCN(CC)C(=O)C1=C(C)N(Cc2ccc(C(C)(C)C)cc2)C(=O)C(CC(=O)NCc2cccc3ccccc23)C1 (stereo not given),4.29,–
Nc1cc(=O)c2[nH]cnc2[nH]1,9.52,–
CCc1nnc(NC(=O)c2ccco2)s1,-11.4,–
O=C(NN=Cc1ccc2c(c1)CCC2)c1ccccc1O,-8.45,–
CCCCN(C(C)=O)c1ccc2c(c1)C1CC2CCN1Cc1ccccc1 (stereo not given),-16.5,–
CSc1ncnc2c1ncn2CCCNCc1ccco1,-0.506,–
COc1ccc(NC(=O)N(C)C[C@H]2Oc3ncc(C#C[C@@H](C)O)cc3C(=O)N([C@H](C)CO)C[C@H]2C)cc1,0,–
CC(=NNC(N)=O)C1CC2CCC1CC2 (stereo not given),20.4,–
CCCc1ccc(S(=O)(=O)N2CCN(C(=O)c3cc(C)on3)CC2)cc1,-5.39,–
C[C@@H]1CN([C@@H](C)CO)C(=O)CCCn2nncc2CO[C@H]1CN(C)Cc1ccc(C(F)(F)F)cc1,-6.93,–
